According to PMC12820563, “FoxP3 forms a head-to-head dimer in vivo and stabilizes its multimerization on adjacent microsatellites”:
In all, about 16,000 sequences were measured (“rpm ratio (pull-down/input)”: median about 0.94, highest 2% from about 1.7 on). Shown is part of a subset that was picked to be rich in the highest values.

Target: T1, MBP-FoxP1dN (Mus musculus, UniProt P58462 326-579)
T1 sequence: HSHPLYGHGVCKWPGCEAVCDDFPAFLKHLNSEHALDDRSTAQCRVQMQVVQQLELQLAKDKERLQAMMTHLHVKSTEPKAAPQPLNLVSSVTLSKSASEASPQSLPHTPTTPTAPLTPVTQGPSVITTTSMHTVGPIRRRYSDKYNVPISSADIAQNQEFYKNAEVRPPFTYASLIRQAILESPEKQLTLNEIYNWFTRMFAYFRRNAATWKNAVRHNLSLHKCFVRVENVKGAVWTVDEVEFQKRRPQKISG
Assay: PD-seq (MBP pull-down with sequencing); 20 mM Tris-HCl pH 7.5, 100 mM NaCl, 1.5 mM MgCl2, 0.4 uM protein, 0.1 uM dsDNA library, 30 min, room temperature, amylose pull-down; high values mean tight binding
Conditions: protein: recombinant; tags: His6-MBP; chain copies: 2; dsDNA, one strand shown
Procedure, shortened: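 Binding is the reads-per-million enrichment of pull-down relative to input, pooled across replicates. For this, 0.4 µM His6-MBP-tagged mouse FoxP3 or FoxP1 fragment lacking the N-terminus, made in E. coli, was incubated with 0.1 µM Klenow-filled double-stranded degenerate DNA library for 30 min at room temperature in Tris pH 7.5 buffer with NaCl and MgCl2. Complexes bound to amylose resin were washed three times before proteinase K released the DNA for PCR barcoding and Illumina sequencing.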

**Q.** Which binding signal does the source give for “GATGATTGTTCTCCCAGCTGATGAATTGGATGCGTCGAGTAAACAAATTTTCCTAATCTTTCTGTTCAAGCGCCATCTAC” here?
**A.** 1.29 RPM ratio (pull-down/input)

**Q.** With “GATGATTGTTCTCCCAGCTGATGAATTGAGAGTCTCGAGTAAACAAATTTTCCTAATCTTTCTGTTCAAGCGCCATCTAC” as the sequence, how does the binding signal read?
**A.** 0.741 RPM ratio (pull-down/input)

**Q.** For “GATGATTGTTCTCCCAGCTGATGAATTATCAAAATCGAGTAAACAAATTTTCCTAATCTTTCTGTTCAAGCGCCATCTAC”, which binding signal is on record?
**A.** 1.22 RPM ratio (pull-down/input)

**Q.** “GATGATTGTTCTCCCAGCTGATGAATTTTACGGATCGAGTAAACAAATTTTCCTAATCTTTCTGTTCAAGCGCCATCTAC” was tested. Which binding signal did it give?
**A.** 0.879 RPM ratio (pull-down/input)

**Q.** How did the binding signal turn out when “GATGATTGTTCTCCCAGCTGATGAATTCATACATTCGAGTAAACAAATTTTCCTAATCTTTCTGTTCAAGCGCCATCTAC” was run?
**A.** 1.01 RPM ratio (pull-down/input)

**Q.** “GATGATTGTTCTCCCAGCTGATGAATTGTATTAATCGAGTAAACAAATTTTCCTAATCTTTCTGTTCAAGCGCCATCTAC” was tested. Which binding signal did it give?
**A.** 1.24 RPM ratio (pull-down/input)

**Q.** “GATGATTGTTCTCCCAGCTGATGAATTGGTCGCGTCGAGTAAACAAATTTTCCTAATCTTTCTGTTCAAGCGCCATCTAC” was tested. Which binding signal did it give?
**A.** 1.03 RPM ratio (pull-down/input)

**Q.** How did the binding signal turn out when “GATGATTGTTCTCCCAGCTGATGAATTGTGTTTGTCGAGTAAACAAATTTTCCTAATCTTTCTGTTCAAGCGCCATCTAC” was run?
**A.** 2.8 RPM ratio (pull-down/input)

**Q.** Which binding signal does the source give for “GATGATTGTTCTCCCAGCTGATGAATTGCTCTTATCGAGTAAACAAATTTTCCTAATCTTTCTGTTCAAGCGCCATCTAC” here?
**A.** 1.17 RPM ratio (pull-down/input)

**Q.** With “GATGATTGTTCTCCCAGCTGATGAATTTGTTATATCGAGTAAACAAATTTTCCTAATCTTTCTGTTCAAGCGCCATCTAC” as the sequence, how does the binding signal read?
**A.** 1.5 RPM ratio (pull-down/input)

**Q.** How did the binding signal turn out when “GATGATTGTTCTCCCAGCTGATGAATTATCTTTCTCGAGTAAACAAATTTTCCTAATCTTTCTGTTCAAGCGCCATCTAC” was run?
**A.** 0.948 RPM ratio (pull-down/input)

**Q.** Which binding signal does the source give for “GATGATTGTTCTCCCAGCTGATGAATTCACGACCTCGAGTAAACAAATTTTCCTAATCTTTCTGTTCAAGCGCCATCTAC” here?
**A.** 0.767 RPM ratio (pull-down/input)

**Q.** How did the binding signal turn out when “GATGATTGTTCTCCCAGCTGATGAATTGGTTTTATCGAGTAAACAAATTTTCCTAATCTTTCTGTTCAAGCGCCATCTAC” was run?
**A.** 1.14 RPM ratio (pull-down/input)

**Q.** For “GATGATTGTTCTCCCAGCTGATGAATTTGTTATTTCGAGTAAACAAATTTTCCTAATCTTTCTGTTCAAGCGCCATCTAC”, which binding signal is on record?
**A.** 2.17 RPM ratio (pull-down/input)

**Q.** Which binding signal does the source give for “GATGATTGTTCTCCCAGCTGATGAATTGATCTTATCGAGTAAACAAATTTTCCTAATCTTTCTGTTCAAGCGCCATCTAC” here?
**A.** 1.08 RPM ratio (pull-down/input)

**Q.** “GATGATTGTTCTCCCAGCTGATGAATTTTTGGTGTCGAGTAAACAAATTTTCCTAATCTTTCTGTTCAAGCGCCATCTAC” was tested. Which binding signal did it give?
**A.** 0.926 RPM ratio (pull-down/input)

**Q.** With “GATGATTGTTCTCCCAGCTGATGAATTTCTTATCTCGAGTAAACAAATTTTCCTAATCTTTCTGTTCAAGCGCCATCTAC” as the sequence, how does the binding signal read?
**A.** 0.829 RPM ratio (pull-down/input)

**Q.** With “GATGATTGTTCTCCCAGCTGATGAATTGGAATATTCGAGTAAACAAATTTTCCTAATCTTTCTGTTCAAGCGCCATCTAC” as the sequence, how does the binding signal read?
**A.** 0.93 RPM ratio (pull-down/input)

**Q.** For “GATGATTGTTCTCCCAGCTGATGAATTGGCGATTTCGAGTAAACAAATTTTCCTAATCTTTCTGTTCAAGCGCCATCTAC”, which binding signal is on record?
**A.** 0.865 RPM ratio (pull-down/input)

**Q.** How did the binding signal turn out when “GATGATTGTTCTCCCAGCTGATGAATTTGACTTGTCGAGTAAACAAATTTTCCTAATCTTTCTGTTCAAGCGCCATCTAC” was run?
**A.** 0.82 RPM ratio (pull-down/input)

**Q.** “GATGATTGTTCTCCCAGCTGATGAATTTTGTGTATCGAGTAAACAAATTTTCCTAATCTTTCTGTTCAAGCGCCATCTAC” was tested. Which binding signal did it give?
**A.** 2.15 RPM ratio (pull-down/input)

**Q.** Which binding signal does the source give for “GATGATTGTTCTCCCAGCTGATGAATTTTGACAATCGAGTAAACAAATTTTCCTAATCTTTCTGTTCAAGCGCCATCTAC” here?
**A.** 1.26 RPM ratio (pull-down/input)

**Q.** With “GATGATTGTTCTCCCAGCTGATGAATTTGGTATGTCGAGTAAACAAATTTTCCTAATCTTTCTGTTCAAGCGCCATCTAC” as the sequence, how does the binding signal read?
**A.** 0.971 RPM ratio (pull-down/input)

**Q.** With “GATGATTGTTCTCCCAGCTGATGAATTATGTTCATCGAGTAAACAAATTTTCCTAATCTTTCTGTTCAAGCGCCATCTAC” as the sequence, how does the binding signal read?
**A.** 1.04 RPM ratio (pull-down/input)
